Records with an inconclusive call do not appear. Active and inactive are the calls of the source. Calls follow the shape of the dose curve; as a rule, active = well fitted curve in the direction sought with a large enough effect; inconclusive = small, poorly fitted or top-dose-only effect, or another doubt; inactive = no such curve, though single readings can be large; an effect the other way counts as inactive or inconclusive.

In PubChem BioAssay (NCATS) one finds Potency data, which are given here for 13 compounds.

The nature of assay [1]: Quantitative High-Throughput drug screen in 47 multiple myeloma cell lines against the NCATS MIPE library collection: JIM3_ECACC cell viability assay (AID 1918963; also: nearly all actives have a fitted effect of over 35% in size; also: potency is read from the fitted curve at half-maximal effect). Conditions: JIM3 myeloma viability, CellTiter-Glo ATP, 48 h; series mostly up to 45.8 µM. The method, boiled down:
(§1)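 Myeloma cells (500 per well) were exposed to MIPE 4.0 compounds by pin transfer and incubated 48 hours at 37C, 5% CO2. Viability was read as ATP by CellTiter-Glo luminescence, normalised to DMSO (100%) and media-only (0%) wells.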
A general note: ATP-based viability assays read luminescence as a measure of living cells.

Assay [2] is described as follows: Quantitative High-Throughput drug screen in 47 multiple myeloma cell lines against the NCATS MIPE library collection: JJN3_DSMZ cell viability assay (AID 1918966; also: nearly all actives have a fitted effect of over 50% in size). The settings on record: JJN3 myeloma cells viability, CellTiter-Glo ATP, 48 h; series mostly up to 45.8 µM. The method, boiled down:
(§2)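 Primary qHTS used for cherry-picking: cells at 500/well, library compounds for 48 h (37C, 5% CO2), luminescent ATP assay.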

Assay [3] is described as follows: Quantitative High-Throughput drug screen in 47 multiple myeloma cell lines against the NCATS MIPE library collection: H1112_PLB cell viability assay (AID 1918967; also: nearly all actives have a fitted effect of over 30% in size; also: potency is read from the fitted curve at half-maximal effect). The settings on record: H1112 myeloma cells viability, ATP luminescence, 48 h; series mostly up to 45.8 µM. The method, boiled down:
as §2

Assay [4] in a line: Quantitative High-Throughput drug screen in 47 multiple myeloma cell lines against the NCATS MIPE library collection: KMS12PE_JCRB cell viability assay (AID 1918972). Also: nearly all actives have a fitted effect of over 30% in size. Also: potency is read from the fitted curve at half-maximal effect. Conditions: KMS12PE myeloma viability, CellTiter-Glo ATP, 48 h; series mostly up to 45.8 µM. The method, boiled down: (§3)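 CellTiter-Glo ATP luminescence gave viability after 48 h compound treatment at 37C of 500 multiple myeloma cells per well. Normalisation used DMSO-only wells as 100% and media-only wells as 0% viability; primary qHTS of approved and investigational drugs.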

Assay [5] is described as follows: Quantitative High-Throughput drug screen in 47 multiple myeloma cell lines against the NCATS MIPE library collection: KMS20_JCRB cell viability assay (AID 1918973). Also: nearly all actives have a fitted effect of over 45% in size. Also: potency is read from the fitted curve at half-maximal effect. Conditions: CellTiter-Glo ATP, 48 h; series mostly up to 45.8 µM. Summed up: as §2
Assay [6] in a line: Quantitative High-Throughput drug screen in 47 multiple myeloma cell lines against the NCATS MIPE library collection: KMS26_JCRB cell viability assay (AID 1918975). Also: nearly all actives have a fitted effect of over 45% in size. Also: potency is read from the fitted curve at half-maximal effect. Conditions: KMS26 myeloma cells viability, CellTiter-Glo ATP, 48 h; series mostly up to 45.8 µM. Summed up:
as §1

A short description of assay [7]: Quantitative High-Throughput drug screen in 47 multiple myeloma cell lines against the NCATS MIPE library collection: MOLP8_DSMZ cell viability assay (AID 1918977). Also: nearly all actives have a fitted effect of over 45% in size. Also: potency is read from the fitted curve at half-maximal effect. Conditions: MOLP8 myeloma viability, CellTiter-Glo ATP luminescence, 48 h; series mostly up to 45.8 µM. The method, boiled down: (§4)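 ATP-based CellTiter-Glo luminescence after 48 h drug exposure (37 °C, 5% CO2) of 500 myeloma cells per well. DMSO-only wells set 100% viability, media-only wells 0%; MIPE 4.0 library added by pin tool.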

Assay [8] can be described thus: Quantitative High-Throughput drug screen in 47 multiple myeloma cell lines against the NCATS MIPE library collection: NCIH929_DSMZ cell viability assay (AID 1918978). Also: nearly all actives have a fitted effect of over 35% in size. Also: potency is read from the fitted curve at half-maximal effect. The settings on record: NCI-H929 myeloma viability, CellTiter-Glo ATP, 48 h; series mostly up to 45.8 µM. The method, boiled down: as §4
A short description of assay [9]: Quantitative High-Throughput drug screen in 47 multiple myeloma cell lines against the NCATS MIPE library collection: OCIMY1_PLB cell viability assay (AID 1918979). Also: nearly all actives have a fitted effect of over 35% in size. Also: potency is read from the fitted curve at half-maximal effect. The settings on record: OCI-MY1 myeloma viability, CellTiter-Glo ATP, 48 h; series mostly up to 45.8 µM. The method, boiled down:
as §4

A short description of assay [10]: Quantitative High-Throughput drug screen in 47 multiple myeloma cell lines against the NCATS MIPE library collection: MM1R_ATCC cell viability assay (AID 1918981). Also: nearly all actives have a fitted effect of over 35% in size. Also: potency is read from the fitted curve at half-maximal effect. The settings on record: MM1R multiple myeloma cells, CellTiter-Glo viability, 48 h; series mostly up to 45.8 µM. The method, boiled down: as §4
Assay [11] can be described thus: Quantitative High-Throughput drug screen in 47 multiple myeloma cell lines against the NCATS MIPE library collection: MMM1_PLB cell viability assay (AID 1918976). Also: nearly all actives have a fitted effect of over 35% in size. Also: potency is read from the fitted curve at half-maximal effect. The settings on record: MMM1 myeloma cells viability, CellTiter-Glo, 48 h; series mostly up to 45.8 µM. Summed up: as §4
The nature of assay [12]: Quantitative High-Throughput drug screen in 47 multiple myeloma cell lines against the NCATS MIPE library collection: MM1S_ATCC cell viability assay (AID 1918980). Also: nearly all actives have a fitted effect of over 45% in size. Also: potency is read from the fitted curve at half-maximal effect. The settings on record: MM1S myeloma viability, CellTiter-Glo ATP luminescence, 48 h; series mostly up to 45.8 µM. The method, boiled down: as §4
Assay [13] is described as follows: Quantitative High-Throughput drug screen in 47 multiple myeloma cell lines against the NCATS MIPE library collection: INA6_PLB cell viability assay (AID 1918965; also: potency is read from the fitted curve at half-maximal effect; nearly all actives have a fitted effect of over 55% in size). Conditions: INA6 myeloma viability, CellTiter-Glo ATP luminescence, 48 h; series mostly up to 45.8 µM. The method, boiled down: as §3
Assay [14] in a line: Quantitative High-Throughput drug screen in 47 multiple myeloma cell lines against the NCATS MIPE library collection: Karpas25_ECACC cell viability assay (AID 1918968; also: nearly all actives have a fitted effect of over 35% in size; also: potency is read from the fitted curve at half-maximal effect). Conditions: Karpas25 myeloma viability, CellTiter-Glo ATP, 48 h; series mostly up to 45.8 µM. The method, boiled down: as §2
Assay [15] in a line: Quantitative High-Throughput drug screen in 47 multiple myeloma cell lines against the NCATS MIPE library collection: KMS12BM_JCRB cell viability assay (AID 1918971). Also: nearly all actives have a fitted effect of over 35% in size. Also: potency is read from the fitted curve at half-maximal effect. The settings on record: KMS12BM myeloma viability, CellTiter-Glo ATP, 48 h; series mostly up to 45.8 µM. Summed up: as §1
Assay [16] is described as follows: Quantitative High-Throughput drug screen in 47 multiple myeloma cell lines against the NCATS MIPE library collection: KMS27_JCRB cell viability assay (AID 1918970). Also: nearly all actives have a fitted effect of over 30% in size. Also: potency is read from the fitted curve at half-maximal effect. Conditions: KMS27 myeloma cells, CellTiter-Glo ATP viability, 48 h; series mostly up to 45.8 µM. Summed up: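 Luminescent ATP read-out (CellTiter-Glo, 5 min at room temperature) after 48 h compound exposure of 500 KMS27_JCRB cells per well; DMSO wells define full viability and media-only wells zero.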

Assay [17] can be described thus: Quantitative High-Throughput drug screen in 47 multiple myeloma cell lines against the NCATS MIPE library collection: KMS21BM_JCRB cell viability assay (AID 1918974). Also: potency is read from the fitted curve at half-maximal effect. The settings on record: ATP luminescence, 48 h; viability: at 45.8 µM (top of the series). Summed up:
as §2

For `CCCOc1ccc(C(=O)OCCN(CC)CC)cc1N`, the Potency entry in assay [1], in assay [2], in assay [3], in assay [4], in assay [5] and in assay [6] was “inactive” throughout. Further, the Potency entry in assay [7], in assay [8], in assay [9] and in [10] was “inactive” throughout.
On to `CN(Cc1cc(Br)cc(Br)c1N)C1CCCCC1`, for which the Potency result in assay [1], in assay [3], in [4], in [7], in assay [8] and in assay [12] was “inactive” in each case. Further, the Potency in assay [11] was 33.2 µM (active).
`CC[C@H](C)C(=O)O[C@H]1C[C@@H](C)C=C2C=C[C@H](C)[C@H](CC[C@@H]3C[C@@H](O)CC(=O)O3)[C@H]21`: the Potency in assay [13] was 18.7 µM (active); in [11] it was 14.8 µM (active); in assay [12] it was 16.6 µM (active); in [10] it was 16.6 µM (active). Further, the Potency result in [4] and in assay [9] was “inactive” in each case.
Turning to `COc1ccc2c(c1)c(CC(=O)OCC(=O)O)c(C)n2C(=O)c1ccc(Cl)cc1`, the Potency result in [1], in assay [2], in [3], in assay [14], in [15] and in assay [4] was “inactive” in each case. In addition, the Potency result in assay [7], in assay [8] and in assay [9] was “inactive” throughout. Besides, the Potency in assay [11] is 4.18 µM (active).
`CCCCOc1ccc(CC(=O)NO)cc1`: the Potency in assay [3] is 8.33 µM (active); in assay [14], 6.62 µM (active); in assay [16], 33.2 µM (active); in assay [15], 20.9 µM (active); in assay [4] it was 23.5 µM (active); in assay [5] it was 16.6 µM (active). Also, the Potency in [17] is 14.8 µM (active); in assay [6] it was 10.5 µM (active); in assay [11], 13.2 µM (active); in [12] it was 2.64 µM (active); in assay [10], 8.33 µM (active).
For `O=S(=O)(O)CCS`, the Potency result in [3], in assay [7], in assay [8], in assay [9], in [12] and in assay [10] was “inactive” each time.
Regarding `COc1ccc(-c2ccc3cc(C(=O)O)ccc3c2)cc1C12CC3CC(CC(C3)C1)C2`, the Potency result in assay [1], in [3], in assay [14], in assay [4], in assay [6] and in assay [8] was “inactive” each time. Also, the Potency entry in assay [9] is “inactive”. Moreover, the Potency in [15] was 2.35 µM (active); in assay [11], 2.64 µM (active); in assay [12] it was 5.26 µM (active); in assay [10] it was 7.43 µM (active).
In the case of `COC(=O)Nc1nc2ccc(Sc3ccccc3)cc2[nH]1`, the Potency in assay [1] was 0.833 µM (active); in assay [13] it was 0.743 µM (active); in assay [15], 2.35 µM (active); in [4], 0.833 µM (active); in assay [17], 0.59 µM (active); in assay [6] it was 18.7 µM (active). For the same compound, the Potency in [11] is 18.7 µM (active); in [7] it was 13.2 µM (active); in assay [8], 8.33 µM (active); in [9] it was 3.32 µM (active); in assay [12], 2.09 µM (active); in assay [10] it was 4.18 µM (active).
As to `CN1CCN(c2c(F)cc3c(=O)c(C(=O)O)cn(CCF)c3c2F)CC1`, the Potency entry in [1], in assay [3], in [14], in assay [16], in assay [4] and in assay [7] was “inactive” in each case. The Potency entry in [8] and in assay [10] was “inactive” throughout.
`COc1cc(NS(=O)(=O)c2ccc(N)cc2)nc(OC)n1`: the Potency result in assay [1], in [3], in assay [14], in assay [16], in assay [15] and in [4] was “inactive” in each case. For the same compound, the Potency result in assay [17], in [6], in assay [7], in assay [8], in [9] and in [10] was “inactive” throughout.
For `COC(=O)Nc1nc2ccc(S(=O)c3ccccc3)cc2[nH]1` (configuration not stated), the Potency in [1] was 20.9 µM (active); in assay [13] it was 18.7 µM (active); in assay [14] it was 16.6 µM (active). In addition, the Potency entry in assay [6] and in assay [11] was “inactive” in each case.
As to `NC(=O)c1cccc(N)c1`, the Potency result in assay [1], in assay [3], in assay [14], in [4], in assay [6] and in assay [9] was “inactive” each time. In addition, the Potency entry in [10] is “inactive”. Besides, in assay [8], the Potency is 16.6 µM (active).
For the compound `CC(C)OC(=O)OCOP(=O)(CO[C@H](C)Cn1cnc2c(N)ncnc21)OCOC(=O)OC(C)C`, the Potency in [1] is 16.6 µM (active); in assay [14], 14.8 µM (active); in assay [15] it was 7.43 µM (active); in assay [4], 29.6 µM (active); in assay [12], 23.5 µM (active); in [10] it was 11.8 µM (active).
